# Source: PubChem BioAssay (EPA / NIEHS)
# Results filed as inconclusive are left out. Activity calls are given as the source filed them. How the source made its calls, unless noted: active means hit-call score of the fitted dose curve at least 0.9, where 1 is the maximum; inconclusive means response in the unintended direction; inactive means score below 0.9.
# Tests used:
# [1] = target: rat Thyrotropin Releasing Hormone Receptor (TRH), Trhr (gene 25570) (UniProt Q01717); assay: NVS_GPCR_rTRH: NovaScreen (NVS) G Protein-Coupled Receptor Assay for rat Thyrotropin Releasing Hormone Receptor (TRH) (AID 2283329);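 further: hit means lower bound tracer signal versus DMSO baseline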
# In short: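 Competitive radioligand binding on rat forebrain membrane preparations, with filtration and scintillation readout after 4 h. Primary testing in duplicate at 25 uM; actives confirmed in concentration-response. DMSO defined baseline.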
# [2] = target: human Peripheral-type Benzodiazepine Receptor (PBR), TSPO (gene 706) (UniProt P30536); assay: NVS_MP_hPBR: NovaScreen (NVS) Membrane Protein Assay for human Peripheral-type Benzodiazepine Receptor (PBR) (AID 2283331);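 further: hits reduce radioligand binding relative to DMSO baseline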
# In short: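 Radioligand displacement on human colonic cell membranes, 1 h incubation; bound radioactivity by filtration and scintillation counting. Primary screen in duplicate at 25 uM single concentration, actives followed up in concentration series; loss of binding versus DMSO.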
# [3] = target: rat Peripheral-type Benzodiazepine Receptor (PBR), Tspo (gene 24230) (UniProt P16257); assay: NVS_MP_rPBR: NovaScreen (NVS) Membrane Protein Assay for rat Peripheral-type Benzodiazepine Receptor (PBR) (AID 2283335)
# In short: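 Radioligand displacement, rat kidney membrane prep, 1 h exposure, filter-based scintillation read; DMSO baseline, loss-of-signal scored. Primary screen at 25 uM in duplicate, actives followed up in concentration series.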
# [4] = system: NCBI gene 100848466; assay: NVS_NR_bPR: NovaScreen (NVS) Nuclear Receptor Binding Assay for bovine Progextron Receptor (PR) (AID 2283343);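 on AC50: actives lower bound radioligand signal below DMSO meaning displacement of the label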
# In short: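 Bovine uterine membrane preparation; radioligand displacement read by scintillation counting 18 h after dosing. Primary screen single concentration, 25 uM, in duplicate; actives followed up in concentration series. Signal loss versus DMSO baseline.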
# [5] = target: chimpanzee Androgen Receptor (AR), AR (gene 747460) (UniProt O97775); assay: NVS_NR_cAR: NovaScreen (NVS) Nuclear Receptor Binding Assay for chimpanzee Androgen Receptor (AR) (AID 2283346);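 further: radioligand displacement from AR measured by scintillation counting in a cell-free assay; a loss of bound radioligand signal versus DMSO counts as binding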
# In short: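 Radioligand binding to chimpanzee AR expressed in Sf9/Sf21 cells, cell-free, measured 72 h after dosing by lysate-based scintillation counting. Loss of signal vs DMSO; initial duplicate screen at 25 uM, actives retested in concentration series.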
# [6] = target: Voltage-gated inwardly rectifying potassium channel KCNH2 (Homo sapiens) (UniProt Q12809); assay: NVS_IC_hKhERGCh: NovaScreen (NVS) Ion Channel Assay for human Potassium Channel ERG (KhERGCh) (AID 2283333)
# In short: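 Cell-free radioligand competition binding on hERG protein extracted from CHO cells, read by filter-based scintillation counting 0.75 h after dosing. Primary screen at 25 uM in duplicate, actives followed in concentration series. Signal loss fitted versus DMSO.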
# [7] = target: human Constitutive Androstane Receptor (CAR), NR1I3 (gene 9970) (UniProt Q14994); assay: NVS_NR_hCAR_Antagonist: NovaScreen (NVS) Nuclear Receptor Binding Assay for human Constitutive Androstane Receptor Antagonism (CAR) (AID 2283344)
# In short: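 Cell-free TR-FRET binding read 1 h after dosing, antagonist mode; loss of signal versus DMSO baseline. Primary screen in duplicate at a single 25 uM; actives retested in concentration series.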
# [8] = target: human Serotonin, 5-Hydroxytryptamine Receptor 3 (5HT3), HTR3A (gene 3359) (UniProt P46098); assay: NVS_LGIC_h5HT3: NovaScreen (NVS) Ligand-Gated Ion Channel Assay for human Serotonin, 5-Hydroxytryptamine Receptor 3 (5HT3) (AID 2283325)
# In short: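 Radioligand displacement binding to human 5-HT3 from HEK293 membranes, read by filter-based scintillation counting after 1 h. Screen at 25 uM in duplicate; chemicals passing threshold were retested in concentration-response up to 50 uM.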
# [9] = target: rat Glutamate, NMDA Agonist Site (GluNMDA), Grin1 (gene 24408) (UniProt P35439); assay: NVS_LGIC_rGluNMDA_Agonist: NovaScreen (NVS) Ligand-Gated Ion Channel Assay for rat Glutamate, NMDA Agonist Site (GluNMDA) (AID 2283327)
# In short: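 Rat forebrain membranes, radioligand binding in the agonist-site protocol; 1 h after dosing; filter-based scintillation counting. Single-concentration duplicate screen at 25 uM, then concentration-response up to 50 uM for actives; gain-of-signal vs DMSO.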
# [10] = NVS_IC_rCaBTZCHL: NovaScreen (NVS) Ion Channel Assay for Calcium Channel, Type L, Benzothiazepine Site (CaBTZCHL) (AID 2283337)
# In short: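 Competitive displacement of a site-specific radioligand from rat cortex membranes, measured as signal loss against DMSO baseline by filter radiodetection after 1.5 h. Single-point 25 uM primary screen.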
# [11] = system: guinea pig Histamine Receptor (H2), gene 100729734; assay: NVS_GPCR_gH2: NovaScreen (NVS) G Protein-Coupled Receptor Assay for guinea pig Histamine Receptor (H2) (AID 2283342)
# In short: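 Radioligand displacement on guinea pig striatal membranes, 1 h after dosing, filter-based scintillation counting; loss of signal versus DMSO. Single-point screen at 25 uM in duplicate, then concentration-response up to 50 uM.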
# [12] = target: bovine Estrogen Receptor (ER), ESR1 (gene 407238) (UniProt P49884); assay: NVS_NR_bER: NovaScreen (NVS) Nuclear Receptor Binding Assay for bovine Estrogen Receptor (ER) (AID 2283345);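 further: actives lower the bound radioligand count which means they displace the ER ligand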
# In short: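 Displacement of a radioligand from estrogen receptor in bovine uterine membrane preparations; scintillation signal taken at 18 hours, DMSO as baseline. Single-concentration duplicates (25 uM) preceded concentration-response follow-up of actives.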
# [13] = target: human Androgen Receptor (AR), AR (gene 367) (UniProt P10275); assay: NVS_NR_hAR: NovaScreen (NVS) Nuclear Receptor Binding Assay for human Androgen Receptor (AR) (AID 2283332)
# In short: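 LnCAP cell-free extract; radioligand displacement read by scintillation counting after 20 h. Primary screen single concentration 25 uM in duplicate, actives then run as concentration series; loss-of-signal fitted relative to DMSO baseline.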
# [14] = target: rat Oxytocin Receptor (OXT), Oxtr (gene 25342) (UniProt P70536); assay: NVS_GPCR_rOXT: NovaScreen (NVS) G Protein-Coupled Receptor Assay for rat Oxytocin Receptor (OXT) (AID 2283330)
# In short: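 Radioligand displacement on rat uterine membranes, 1 h incubation, filter-based scintillation counting. Chemicals were screened in duplicate at 25 uM, and those passing threshold were retested in concentration-response up to 50 uM. Loss of binding was fitted versus DMSO.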
# [15] = target: Glutamate receptor ionotropic, kainate 1 (Rattus norvegicus) (UniProt P22756); assay: NVS_IC_rKAR: NovaScreen (NVS) Ion Channel Assay for rat Kainic Acid Receptors (KAR) (AID 2283334; active means hit-call score of the fitted dose curve at least 0.9, where 1 is the maximum; inactive means score below 0.9)
# In short: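 Radioligand displacement binding using rat forebrain membranes, 1 h incubation, filter-based scintillation counting. Screened in duplicate at 25 uM, with actives retested in concentration-response up to 50 uM; fitted against DMSO.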
# rat Thyrotropin Releasing Hormone Receptor (TRH), Trhr (gene 25570), sequence (Q01717 whole entry, looked up): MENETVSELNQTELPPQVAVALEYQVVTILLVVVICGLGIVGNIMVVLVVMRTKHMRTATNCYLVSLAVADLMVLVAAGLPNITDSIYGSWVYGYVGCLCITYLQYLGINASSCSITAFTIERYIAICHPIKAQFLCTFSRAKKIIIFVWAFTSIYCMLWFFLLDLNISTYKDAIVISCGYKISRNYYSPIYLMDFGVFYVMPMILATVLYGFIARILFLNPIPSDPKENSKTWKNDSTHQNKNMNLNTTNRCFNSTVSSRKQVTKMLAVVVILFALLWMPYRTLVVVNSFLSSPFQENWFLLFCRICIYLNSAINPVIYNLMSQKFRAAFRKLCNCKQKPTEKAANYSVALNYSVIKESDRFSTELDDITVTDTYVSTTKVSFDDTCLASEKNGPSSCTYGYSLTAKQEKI
# rat Peripheral-type Benzodiazepine Receptor (PBR), Tspo (gene 24230), sequence (P16257 whole entry, looked up): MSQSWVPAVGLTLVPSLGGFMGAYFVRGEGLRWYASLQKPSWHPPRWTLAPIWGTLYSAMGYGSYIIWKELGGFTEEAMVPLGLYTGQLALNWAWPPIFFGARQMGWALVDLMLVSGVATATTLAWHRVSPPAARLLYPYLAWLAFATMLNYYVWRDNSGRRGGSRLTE
# human Peripheral-type Benzodiazepine Receptor (PBR), TSPO (gene 706), sequence (P30536 whole entry, looked up): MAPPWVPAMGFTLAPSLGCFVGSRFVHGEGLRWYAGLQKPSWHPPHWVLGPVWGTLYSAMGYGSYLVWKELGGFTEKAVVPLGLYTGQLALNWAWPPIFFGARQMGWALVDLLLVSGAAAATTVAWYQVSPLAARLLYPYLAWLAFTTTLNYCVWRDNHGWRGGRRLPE
# chimpanzee Androgen Receptor (AR), AR (gene 747460), sequence (O97775 whole entry, looked up): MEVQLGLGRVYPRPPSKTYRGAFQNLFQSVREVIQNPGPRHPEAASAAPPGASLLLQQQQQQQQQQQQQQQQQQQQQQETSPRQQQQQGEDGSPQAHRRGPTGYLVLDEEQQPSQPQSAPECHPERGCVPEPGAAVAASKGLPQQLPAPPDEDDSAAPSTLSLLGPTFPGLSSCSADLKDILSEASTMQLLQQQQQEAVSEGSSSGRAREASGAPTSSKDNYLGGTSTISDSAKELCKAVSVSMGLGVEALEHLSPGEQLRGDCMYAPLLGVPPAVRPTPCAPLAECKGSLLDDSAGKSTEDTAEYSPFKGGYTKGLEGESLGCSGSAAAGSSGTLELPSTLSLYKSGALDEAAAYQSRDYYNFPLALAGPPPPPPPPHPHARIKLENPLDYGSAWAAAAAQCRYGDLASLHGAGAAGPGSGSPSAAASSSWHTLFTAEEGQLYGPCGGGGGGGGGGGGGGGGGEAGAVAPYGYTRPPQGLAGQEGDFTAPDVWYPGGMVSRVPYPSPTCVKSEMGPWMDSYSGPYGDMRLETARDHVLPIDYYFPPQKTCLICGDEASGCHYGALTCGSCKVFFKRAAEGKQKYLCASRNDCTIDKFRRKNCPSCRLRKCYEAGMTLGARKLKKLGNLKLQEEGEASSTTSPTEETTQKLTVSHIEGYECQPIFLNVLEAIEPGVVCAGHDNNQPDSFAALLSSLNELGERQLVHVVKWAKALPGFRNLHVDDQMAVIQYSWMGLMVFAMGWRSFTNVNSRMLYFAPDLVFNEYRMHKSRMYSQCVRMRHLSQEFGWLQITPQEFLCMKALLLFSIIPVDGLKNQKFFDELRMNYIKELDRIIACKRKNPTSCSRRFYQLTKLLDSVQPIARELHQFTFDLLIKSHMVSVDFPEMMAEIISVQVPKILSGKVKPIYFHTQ
# human Constitutive Androstane Receptor (CAR), NR1I3 (gene 9970), sequence (Q14994 whole entry, looked up): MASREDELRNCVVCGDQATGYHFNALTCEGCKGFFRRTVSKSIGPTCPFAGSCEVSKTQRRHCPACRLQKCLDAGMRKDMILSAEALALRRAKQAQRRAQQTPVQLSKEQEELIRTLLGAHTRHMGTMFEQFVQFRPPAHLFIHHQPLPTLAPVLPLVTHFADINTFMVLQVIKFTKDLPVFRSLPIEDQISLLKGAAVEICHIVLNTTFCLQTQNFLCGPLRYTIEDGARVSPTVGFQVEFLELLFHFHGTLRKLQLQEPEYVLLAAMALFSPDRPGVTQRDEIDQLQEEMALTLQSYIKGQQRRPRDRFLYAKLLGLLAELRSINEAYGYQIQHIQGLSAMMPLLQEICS
# Voltage-gated inwardly rectifying potassium channel KCNH2 (Homo sapiens), sequence (Q12809 whole entry, looked up): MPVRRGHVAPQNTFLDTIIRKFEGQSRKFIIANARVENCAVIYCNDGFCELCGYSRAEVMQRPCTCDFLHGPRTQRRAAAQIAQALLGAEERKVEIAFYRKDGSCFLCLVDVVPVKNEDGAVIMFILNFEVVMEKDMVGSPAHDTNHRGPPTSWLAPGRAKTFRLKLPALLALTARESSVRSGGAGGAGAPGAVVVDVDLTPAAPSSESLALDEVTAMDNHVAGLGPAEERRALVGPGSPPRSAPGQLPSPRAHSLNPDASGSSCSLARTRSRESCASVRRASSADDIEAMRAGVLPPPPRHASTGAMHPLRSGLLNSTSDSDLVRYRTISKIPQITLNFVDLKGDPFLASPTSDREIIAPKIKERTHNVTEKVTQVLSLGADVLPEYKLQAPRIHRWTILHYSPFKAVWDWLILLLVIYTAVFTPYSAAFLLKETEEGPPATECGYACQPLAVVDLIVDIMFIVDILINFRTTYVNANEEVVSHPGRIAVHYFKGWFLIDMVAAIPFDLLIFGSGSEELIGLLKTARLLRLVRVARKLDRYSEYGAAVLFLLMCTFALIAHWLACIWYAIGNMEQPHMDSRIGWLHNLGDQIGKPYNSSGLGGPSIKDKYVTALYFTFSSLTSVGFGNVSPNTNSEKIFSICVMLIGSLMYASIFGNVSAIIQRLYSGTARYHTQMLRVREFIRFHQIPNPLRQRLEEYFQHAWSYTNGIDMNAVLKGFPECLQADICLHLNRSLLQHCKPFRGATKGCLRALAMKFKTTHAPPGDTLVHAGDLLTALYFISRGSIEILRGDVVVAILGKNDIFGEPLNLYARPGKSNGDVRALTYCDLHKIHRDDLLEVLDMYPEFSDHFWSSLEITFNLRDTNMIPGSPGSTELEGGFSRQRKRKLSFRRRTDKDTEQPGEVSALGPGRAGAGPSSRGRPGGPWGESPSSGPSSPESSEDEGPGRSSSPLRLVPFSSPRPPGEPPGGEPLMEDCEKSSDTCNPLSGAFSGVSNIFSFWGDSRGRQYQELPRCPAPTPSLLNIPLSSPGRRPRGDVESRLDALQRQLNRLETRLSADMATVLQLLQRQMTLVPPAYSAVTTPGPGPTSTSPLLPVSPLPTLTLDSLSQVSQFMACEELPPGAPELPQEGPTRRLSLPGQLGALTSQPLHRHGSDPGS
# human Serotonin, 5-Hydroxytryptamine Receptor 3 (5HT3), HTR3A (gene 3359), sequence (P46098 whole entry, looked up): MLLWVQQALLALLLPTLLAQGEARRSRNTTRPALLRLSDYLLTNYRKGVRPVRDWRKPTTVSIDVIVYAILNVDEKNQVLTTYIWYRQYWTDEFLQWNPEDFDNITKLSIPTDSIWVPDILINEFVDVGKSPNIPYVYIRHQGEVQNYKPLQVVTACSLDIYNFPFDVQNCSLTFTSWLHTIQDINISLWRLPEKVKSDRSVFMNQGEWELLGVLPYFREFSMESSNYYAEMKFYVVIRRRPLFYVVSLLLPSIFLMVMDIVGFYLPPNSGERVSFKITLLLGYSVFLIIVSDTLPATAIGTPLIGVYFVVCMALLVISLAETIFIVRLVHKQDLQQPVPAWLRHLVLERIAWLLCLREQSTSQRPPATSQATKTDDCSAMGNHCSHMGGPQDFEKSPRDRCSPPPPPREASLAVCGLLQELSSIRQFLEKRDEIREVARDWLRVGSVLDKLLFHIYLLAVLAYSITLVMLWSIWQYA
# rat Oxytocin Receptor (OXT), Oxtr (gene 25342), sequence (P70536 whole entry, looked up): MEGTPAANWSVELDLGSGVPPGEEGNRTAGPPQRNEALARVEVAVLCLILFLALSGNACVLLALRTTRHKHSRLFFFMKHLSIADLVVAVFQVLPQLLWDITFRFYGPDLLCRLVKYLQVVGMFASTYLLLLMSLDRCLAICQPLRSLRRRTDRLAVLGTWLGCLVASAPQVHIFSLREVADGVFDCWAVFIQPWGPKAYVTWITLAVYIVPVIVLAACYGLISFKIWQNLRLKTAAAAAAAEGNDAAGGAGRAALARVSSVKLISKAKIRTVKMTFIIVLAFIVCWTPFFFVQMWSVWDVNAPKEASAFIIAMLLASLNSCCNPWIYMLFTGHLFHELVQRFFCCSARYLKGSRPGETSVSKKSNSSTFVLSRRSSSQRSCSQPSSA
# human Androgen Receptor (AR), AR (gene 367), sequence (P10275 whole entry, looked up): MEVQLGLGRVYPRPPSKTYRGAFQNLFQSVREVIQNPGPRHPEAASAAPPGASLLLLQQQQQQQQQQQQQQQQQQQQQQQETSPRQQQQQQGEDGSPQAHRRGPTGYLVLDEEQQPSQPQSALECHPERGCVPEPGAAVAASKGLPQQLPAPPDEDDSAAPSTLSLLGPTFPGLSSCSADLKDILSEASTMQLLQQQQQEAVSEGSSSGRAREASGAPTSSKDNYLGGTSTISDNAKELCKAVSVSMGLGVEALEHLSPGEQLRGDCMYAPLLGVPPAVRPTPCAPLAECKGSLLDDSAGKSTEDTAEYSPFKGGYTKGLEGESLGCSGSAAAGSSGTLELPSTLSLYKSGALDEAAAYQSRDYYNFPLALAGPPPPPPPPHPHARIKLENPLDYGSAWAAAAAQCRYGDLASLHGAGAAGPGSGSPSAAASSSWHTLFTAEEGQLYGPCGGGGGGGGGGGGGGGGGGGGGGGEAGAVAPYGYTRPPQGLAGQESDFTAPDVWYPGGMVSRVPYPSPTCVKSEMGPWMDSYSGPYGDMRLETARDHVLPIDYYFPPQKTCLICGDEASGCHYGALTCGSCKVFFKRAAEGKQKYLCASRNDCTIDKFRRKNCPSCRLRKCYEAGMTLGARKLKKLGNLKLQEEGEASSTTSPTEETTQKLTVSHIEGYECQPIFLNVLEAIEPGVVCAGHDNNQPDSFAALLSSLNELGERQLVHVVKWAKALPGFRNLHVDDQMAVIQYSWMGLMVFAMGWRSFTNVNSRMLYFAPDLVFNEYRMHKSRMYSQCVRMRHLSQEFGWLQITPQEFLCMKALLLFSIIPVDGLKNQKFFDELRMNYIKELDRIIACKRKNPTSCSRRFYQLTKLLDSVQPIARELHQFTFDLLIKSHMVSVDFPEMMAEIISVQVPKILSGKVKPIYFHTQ
smiles,measurement,setting,value
C[Si](Cn1cncn1)(c1ccc(F)cc1)c1ccc(F)cc1,outcome,[1],inactive
same,AC50,[2],25 µM (active)
same,outcome,[3],inactive
same,AC50,[4],25 µM (active)
same,AC50,[5],9.47 µM (active)
CCCCSP(=O)(SCCCC)SCCCC,AC50,[2],17.9 µM (active)
same,outcome,[6],inactive
same,AC50,[3],3.75 µM (active)
same,outcome,[7],inactive
CCc1cnc(C2=NC(C)(C(C)C)C(=O)N2)c(C(=O)O)c1 (centres undefined),outcome,[1],inactive
C#CCC1=C(C)C(OC(=O)C2C(C=C(C)C)C2(C)C)CC1=O (centres undefined),outcome,[8],inactive
same,outcome,[2],inactive
same,AC50,[3],20 µM (active)
same,outcome,[4],inactive
same,outcome,[7],inactive
same,outcome,[5],inactive
CC[C@H](C)[C@H]1O[C@]2(C=C[C@@H]1C)C[C@@H]1C[C@@H](C/C=C(\C)[C@@H](O[C@H]3C[C@H](OC)[C@@H](O[C@H]4C[C@H](OC)[C@@H](NC)[C@H](C)O4)[C@H](C)O3)[C@@H](C)/C=C/C=C3\CO[C@@H]4[C@H](O)C(C)=C[C@@H](C(=O)O1)[C@]34O)O2,AC50,[9],16.4 µM (active)
same,AC50,[6],0.00229 µM (active)
same,AC50,[10],10 µM (active)
same,AC50,[11],26.4 µM (active)
same,AC50,[7],31 µM (active)
same,outcome,[12],inactive
same,AC50,[5],6.02 µM (active)
CC(C1CC1)C(O)(Cn1cncn1)c1ccc(Cl)cc1 (centres undefined),outcome,[1],inactive
same,outcome,[2],inactive
same,outcome,[4],inactive
same,AC50,[5],24.9 µM (active)
COc1ccc(C(=CC(=O)N2CCOCC2)c2ccc(Cl)cc2)cc1OC,outcome,[2],inactive
same,AC50,[13],1.79 µM (active)
same,outcome,[3],inactive
same,outcome,[10],inactive
same,outcome,[11],inactive
same,outcome,[7],inactive
same,AC50,[5],17.3 µM (active)
O=[N+]([O-])c1cc(C(F)(F)F)c(Cl)c([N+](=O)[O-])c1Nc1ncc(C(F)(F)F)cc1Cl,outcome,[1],inactive
same,outcome,[6],inactive
same,outcome,[7],inactive
CSc1nnc(C(C)(C)C)c(=O)n1N,outcome,[8],inactive
same,outcome,[14],inactive
same,outcome,[10],inactive
same,outcome,[7],inactive
C#CC(C)(C)NC(=O)c1cc(Cl)cc(Cl)c1,outcome,[1],inactive
same,AC50,[2],1.47 µM (active)
same,AC50,[3],0.19 µM (active)
same,outcome,[4],inactive
same,outcome,[7],inactive
CCc1cccc(CC)c1N(COC)C(=O)CCl,outcome,[9],inactive
same,AC50,[2],11.1 µM (active)
same,AC50,[3],5.18 µM (active)
same,AC50,[7],9.33 µM (active)
same,AC50,[5],34.6 µM (active)
COP(=O)(NC(C)=O)SC (centres undefined),outcome,[2],inactive
same,outcome,[15],inactive
CCOC(=O)CC(SP(=O)(OC)OC)C(=O)OCC (centres undefined),outcome,[1],inactive
same,outcome,[2],inactive
same,AC50,[3],19.7 µM (active)
same,outcome,[4],inactive
same,outcome,[7],inactive
CON=C(C(=O)OC)c1ccccc1CON=C(C)c1cccc(C(F)(F)F)c1,outcome,[1],inactive
same,AC50,[2],1.06 µM (active)
same,AC50,[3],0.612 µM (active)
same,outcome,[7],inactive
CCC(CC)Nc1c([N+](=O)[O-])cc(C)c(C)c1[N+](=O)[O-],outcome,[1],inactive
same,outcome,[2],inactive
same,outcome,[3],inactive
same,AC50,[4],40.1 µM (active)
same,outcome,[7],inactive
CCC(=O)Nc1ccc(Cl)c(Cl)c1,outcome,[1],inactive
same,AC50,[2],15.6 µM (active)
same,AC50,[13],8.41 µM (active)
same,AC50,[3],9.5 µM (active)
same,outcome,[7],inactive
same,AC50,[5],12.4 µM (active)
CNc1cnn(-c2cccc(C(F)(F)F)c2)c(=O)c1Cl,outcome,[14],inactive
same,AC50,[2],5.75 µM (active)
same,AC50,[3],4.99 µM (active)
same,outcome,[4],inactive
same,outcome,[7],inactive
CCOP(=S)(Oc1cnc(C(C)(C)C)nc1)OC(C)C (centres undefined),outcome,[2],inactive
same,outcome,[3],inactive
CNC(=O)ON=C(C)SC,outcome,[2],inactive
CCCOCC(=Nc1ccc(Cl)cc1C(F)(F)F)n1ccnc1,AC50,[2],8.63 µM (active)
same,outcome,[6],inactive
same,AC50,[3],0.807 µM (active)
same,outcome,[10],inactive
same,outcome,[4],inactive
same,AC50,[7],5.88 µM (active)
same,AC50,[5],5.96 µM (active)
S=C1NCCN1,outcome,[2],inactive
